# Key:
# [1] = molecular target: Tyrosine-protein kinase Fyn (Homo sapiens) (UniProt P06241); conditions: at 1 µM
# [2] = molecular target: Tyrosine-protein kinase HCK (Homo sapiens) (UniProt P08631); conditions: at 0.1 µM
# [3] = molecular target: Tyrosine-protein kinase HCK (Homo sapiens) (UniProt P08631); conditions: at 1 µM
# [4] = molecular target: Insulin-like growth factor 1 receptor (Homo sapiens) (UniProt P08069); conditions: at 0.1 µM
# [5] = molecular target: Insulin-like growth factor 1 receptor (Homo sapiens) (UniProt P08069); conditions: at 1 µM
# [6] = molecular target: Insulin receptor (Homo sapiens) (UniProt P06213); conditions: at 0.1 µM
# [7] = molecular target: Insulin receptor (Homo sapiens) (UniProt P06213); conditions: at 1 µM
# [8] = molecular target: Insulin receptor-related protein (Homo sapiens) (UniProt P14616); conditions: at 0.1 µM
# [9] = molecular target: Insulin receptor-related protein (Homo sapiens) (UniProt P14616); conditions: at 1 µM
# [10] = molecular target: T1, Tyrosine-protein kinase ITK/TSK (Homo sapiens) (UniProt Q08881); conditions: at 0.1 µM;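 note: mean percent inhibition of ITK from the GSK PKIS screen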
# T1 sequence (whole entry): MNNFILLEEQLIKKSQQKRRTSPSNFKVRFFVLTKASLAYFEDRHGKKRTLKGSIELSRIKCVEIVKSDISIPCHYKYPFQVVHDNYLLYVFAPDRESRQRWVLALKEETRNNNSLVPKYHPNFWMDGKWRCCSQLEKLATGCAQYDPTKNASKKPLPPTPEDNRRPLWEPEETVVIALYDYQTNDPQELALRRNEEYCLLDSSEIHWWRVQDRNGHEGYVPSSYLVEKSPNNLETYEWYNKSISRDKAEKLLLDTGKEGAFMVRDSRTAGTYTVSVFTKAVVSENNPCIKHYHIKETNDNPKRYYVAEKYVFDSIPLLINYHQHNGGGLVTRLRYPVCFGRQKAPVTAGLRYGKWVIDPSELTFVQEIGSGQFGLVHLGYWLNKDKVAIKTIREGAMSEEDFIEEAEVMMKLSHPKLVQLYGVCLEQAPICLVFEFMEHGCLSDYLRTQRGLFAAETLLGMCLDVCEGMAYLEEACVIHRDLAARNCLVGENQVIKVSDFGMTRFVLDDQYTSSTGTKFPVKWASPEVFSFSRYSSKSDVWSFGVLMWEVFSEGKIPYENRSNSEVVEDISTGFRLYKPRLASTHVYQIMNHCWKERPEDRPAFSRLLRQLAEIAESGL
# Insulin-like growth factor 1 receptor (Homo sapiens), sequence (P08069 31-736 limits assumed): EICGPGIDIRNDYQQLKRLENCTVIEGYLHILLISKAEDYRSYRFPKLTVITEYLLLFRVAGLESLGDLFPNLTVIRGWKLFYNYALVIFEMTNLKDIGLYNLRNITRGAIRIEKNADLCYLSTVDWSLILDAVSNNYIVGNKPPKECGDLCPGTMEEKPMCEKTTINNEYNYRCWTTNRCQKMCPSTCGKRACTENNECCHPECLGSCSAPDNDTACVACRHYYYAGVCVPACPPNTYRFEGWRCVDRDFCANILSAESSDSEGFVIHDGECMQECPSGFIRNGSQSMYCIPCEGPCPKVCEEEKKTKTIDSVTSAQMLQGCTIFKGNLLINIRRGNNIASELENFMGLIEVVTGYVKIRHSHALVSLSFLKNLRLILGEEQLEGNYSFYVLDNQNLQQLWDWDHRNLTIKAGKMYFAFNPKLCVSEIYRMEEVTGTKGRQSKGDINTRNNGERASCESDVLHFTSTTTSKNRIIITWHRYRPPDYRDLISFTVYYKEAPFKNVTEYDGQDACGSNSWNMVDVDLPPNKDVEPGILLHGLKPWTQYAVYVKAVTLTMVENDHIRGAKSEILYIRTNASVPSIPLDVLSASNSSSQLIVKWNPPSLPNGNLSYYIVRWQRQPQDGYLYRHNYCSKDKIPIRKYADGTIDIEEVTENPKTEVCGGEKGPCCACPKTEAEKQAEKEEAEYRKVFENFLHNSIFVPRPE
# Insulin-like growth factor 1 receptor (Homo sapiens), sequence (P08069 741-1367 limits assumed): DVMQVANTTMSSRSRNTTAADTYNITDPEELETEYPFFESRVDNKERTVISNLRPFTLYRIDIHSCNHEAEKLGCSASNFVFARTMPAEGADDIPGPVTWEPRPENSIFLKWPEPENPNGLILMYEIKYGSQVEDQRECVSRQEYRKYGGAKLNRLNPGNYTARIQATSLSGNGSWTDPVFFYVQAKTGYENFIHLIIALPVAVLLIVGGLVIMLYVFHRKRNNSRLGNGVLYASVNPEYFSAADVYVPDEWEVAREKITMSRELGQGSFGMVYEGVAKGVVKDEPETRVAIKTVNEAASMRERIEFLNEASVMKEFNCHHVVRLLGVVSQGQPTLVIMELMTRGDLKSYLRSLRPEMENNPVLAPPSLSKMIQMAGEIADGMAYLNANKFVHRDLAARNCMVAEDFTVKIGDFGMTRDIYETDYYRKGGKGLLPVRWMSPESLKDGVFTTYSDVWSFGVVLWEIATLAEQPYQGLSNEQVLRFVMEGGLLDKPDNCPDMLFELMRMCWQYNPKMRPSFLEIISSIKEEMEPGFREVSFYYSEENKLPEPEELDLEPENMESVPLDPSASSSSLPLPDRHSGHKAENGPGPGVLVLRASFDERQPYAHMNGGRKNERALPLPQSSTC
# Insulin receptor (Homo sapiens), sequence (P06213 28-758 limits assumed): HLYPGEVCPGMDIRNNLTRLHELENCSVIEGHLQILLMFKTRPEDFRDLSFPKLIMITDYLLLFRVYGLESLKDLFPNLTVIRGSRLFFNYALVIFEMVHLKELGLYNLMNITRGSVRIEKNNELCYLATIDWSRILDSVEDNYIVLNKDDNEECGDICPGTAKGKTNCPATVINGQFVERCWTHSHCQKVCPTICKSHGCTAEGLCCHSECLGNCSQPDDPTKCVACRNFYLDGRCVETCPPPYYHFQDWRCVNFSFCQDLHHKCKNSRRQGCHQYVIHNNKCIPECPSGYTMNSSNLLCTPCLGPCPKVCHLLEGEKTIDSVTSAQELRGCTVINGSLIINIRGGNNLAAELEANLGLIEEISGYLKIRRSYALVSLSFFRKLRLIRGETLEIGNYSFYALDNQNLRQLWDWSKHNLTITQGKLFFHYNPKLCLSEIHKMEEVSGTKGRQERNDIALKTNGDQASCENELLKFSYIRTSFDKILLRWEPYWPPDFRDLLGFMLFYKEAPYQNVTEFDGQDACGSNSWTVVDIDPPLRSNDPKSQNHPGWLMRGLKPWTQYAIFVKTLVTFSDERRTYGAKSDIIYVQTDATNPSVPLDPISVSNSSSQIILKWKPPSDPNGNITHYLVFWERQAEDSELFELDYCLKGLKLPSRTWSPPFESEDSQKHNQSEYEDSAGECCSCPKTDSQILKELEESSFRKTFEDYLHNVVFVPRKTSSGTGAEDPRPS
# Insulin receptor (Homo sapiens), sequence (P06213 763-1382 limits assumed): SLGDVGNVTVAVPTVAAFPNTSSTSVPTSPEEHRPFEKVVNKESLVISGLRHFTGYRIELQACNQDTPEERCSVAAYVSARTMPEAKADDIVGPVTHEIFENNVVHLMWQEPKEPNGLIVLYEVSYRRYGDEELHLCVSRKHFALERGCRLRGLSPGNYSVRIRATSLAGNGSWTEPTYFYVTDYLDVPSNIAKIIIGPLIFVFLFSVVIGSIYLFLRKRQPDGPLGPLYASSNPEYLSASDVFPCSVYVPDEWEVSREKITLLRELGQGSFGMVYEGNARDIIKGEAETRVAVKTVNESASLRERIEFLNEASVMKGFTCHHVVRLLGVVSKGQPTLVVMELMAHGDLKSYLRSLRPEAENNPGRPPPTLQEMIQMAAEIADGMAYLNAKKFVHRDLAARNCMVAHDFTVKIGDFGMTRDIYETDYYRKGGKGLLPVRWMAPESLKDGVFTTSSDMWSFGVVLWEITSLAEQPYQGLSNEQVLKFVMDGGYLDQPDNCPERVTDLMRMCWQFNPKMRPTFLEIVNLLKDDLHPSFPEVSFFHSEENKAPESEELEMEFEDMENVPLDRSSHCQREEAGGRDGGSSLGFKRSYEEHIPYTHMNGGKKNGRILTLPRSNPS
# Tyrosine-protein kinase HCK (Homo sapiens), sequence (P08631 2-526 limits assumed): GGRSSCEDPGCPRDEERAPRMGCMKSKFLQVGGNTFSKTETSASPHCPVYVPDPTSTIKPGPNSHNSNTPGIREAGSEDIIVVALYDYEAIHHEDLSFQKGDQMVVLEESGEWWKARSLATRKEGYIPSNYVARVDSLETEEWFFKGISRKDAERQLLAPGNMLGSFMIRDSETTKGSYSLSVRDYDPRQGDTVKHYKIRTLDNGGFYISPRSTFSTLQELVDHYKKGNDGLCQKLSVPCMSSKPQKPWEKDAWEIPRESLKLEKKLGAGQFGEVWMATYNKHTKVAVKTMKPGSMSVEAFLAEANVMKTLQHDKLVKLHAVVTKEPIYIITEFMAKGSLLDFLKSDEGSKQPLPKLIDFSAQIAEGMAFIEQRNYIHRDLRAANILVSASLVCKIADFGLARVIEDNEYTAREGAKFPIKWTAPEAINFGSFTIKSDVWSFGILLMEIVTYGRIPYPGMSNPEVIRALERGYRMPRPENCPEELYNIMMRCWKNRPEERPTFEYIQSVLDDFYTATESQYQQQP
# Insulin receptor-related protein (Homo sapiens), sequence (P14616 27-742 limits assumed): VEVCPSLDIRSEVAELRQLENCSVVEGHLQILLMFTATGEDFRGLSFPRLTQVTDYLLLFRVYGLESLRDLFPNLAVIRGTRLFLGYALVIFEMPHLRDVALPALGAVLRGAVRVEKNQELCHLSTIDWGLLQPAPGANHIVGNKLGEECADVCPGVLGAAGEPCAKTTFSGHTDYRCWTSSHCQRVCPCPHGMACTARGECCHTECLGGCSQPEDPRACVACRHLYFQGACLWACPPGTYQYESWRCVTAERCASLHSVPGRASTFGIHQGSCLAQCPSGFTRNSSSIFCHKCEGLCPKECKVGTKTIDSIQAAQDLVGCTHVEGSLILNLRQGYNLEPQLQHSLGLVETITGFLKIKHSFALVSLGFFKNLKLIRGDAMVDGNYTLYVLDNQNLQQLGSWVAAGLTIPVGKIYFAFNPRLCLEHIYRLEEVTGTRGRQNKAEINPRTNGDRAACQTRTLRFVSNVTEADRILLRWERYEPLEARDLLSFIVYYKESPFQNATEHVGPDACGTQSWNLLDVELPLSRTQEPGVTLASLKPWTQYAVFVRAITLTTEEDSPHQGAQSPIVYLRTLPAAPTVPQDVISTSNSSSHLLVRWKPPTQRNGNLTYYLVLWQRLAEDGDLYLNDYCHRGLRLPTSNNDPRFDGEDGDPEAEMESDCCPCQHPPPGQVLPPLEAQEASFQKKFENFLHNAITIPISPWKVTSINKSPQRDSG
# Insulin receptor-related protein (Homo sapiens), sequence (P14616 747-1297 limits assumed): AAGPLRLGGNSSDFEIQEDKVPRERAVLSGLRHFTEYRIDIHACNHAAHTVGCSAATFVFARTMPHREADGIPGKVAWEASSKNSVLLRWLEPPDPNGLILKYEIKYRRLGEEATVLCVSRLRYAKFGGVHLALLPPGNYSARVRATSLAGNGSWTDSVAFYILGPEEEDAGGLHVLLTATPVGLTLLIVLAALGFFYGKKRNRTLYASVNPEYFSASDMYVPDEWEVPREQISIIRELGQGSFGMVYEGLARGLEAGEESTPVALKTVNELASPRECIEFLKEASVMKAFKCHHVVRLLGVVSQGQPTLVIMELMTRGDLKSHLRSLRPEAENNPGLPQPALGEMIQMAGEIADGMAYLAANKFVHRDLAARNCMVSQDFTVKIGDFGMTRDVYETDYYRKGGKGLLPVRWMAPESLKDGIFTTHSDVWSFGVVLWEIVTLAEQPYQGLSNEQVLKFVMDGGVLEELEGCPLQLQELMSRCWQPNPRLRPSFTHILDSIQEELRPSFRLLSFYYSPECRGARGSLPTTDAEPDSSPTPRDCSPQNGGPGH
# Tyrosine-protein kinase Fyn (Homo sapiens), sequence (P06241 2-537 limits assumed): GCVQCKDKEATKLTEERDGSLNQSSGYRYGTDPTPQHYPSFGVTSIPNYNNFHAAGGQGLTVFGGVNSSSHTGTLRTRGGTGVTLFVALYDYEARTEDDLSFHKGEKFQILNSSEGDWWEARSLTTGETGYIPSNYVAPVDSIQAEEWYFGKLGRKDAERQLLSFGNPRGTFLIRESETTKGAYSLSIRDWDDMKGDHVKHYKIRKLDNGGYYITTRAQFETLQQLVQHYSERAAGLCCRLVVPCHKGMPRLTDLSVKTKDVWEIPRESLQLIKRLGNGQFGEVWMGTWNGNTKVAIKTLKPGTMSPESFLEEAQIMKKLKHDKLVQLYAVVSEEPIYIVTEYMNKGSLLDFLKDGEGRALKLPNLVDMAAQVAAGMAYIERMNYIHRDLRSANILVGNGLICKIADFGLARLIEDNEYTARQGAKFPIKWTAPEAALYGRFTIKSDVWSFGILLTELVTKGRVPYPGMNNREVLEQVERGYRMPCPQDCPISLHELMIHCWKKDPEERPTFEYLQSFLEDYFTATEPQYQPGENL
SMILES,inhibition [1] [%],inhibition [2] [%],inhibition [3] [%],inhibition [4] [%],inhibition [5] [%],inhibition [6] [%],inhibition [7] [%],inhibition [8] [%],inhibition [9] [%],inhibition [10] [%]
CCn1cc(-c2ccnc3[nH]ccc23)c(-c2cccc(NC(=O)Nc3ccc(OCc4ccccc4)cc3)c2)n1,1.64,0.36,2.34,-3.42,0.41,2.08,3.81,-1.45,-1.26,-0.92
COc1cc(N2CCN(C(C)C)CC2)ccc1Nc1nc(Nc2ccc(F)cc2C(N)=O)c2cc[nH]c2n1,9.69,3.05,7.94,101,101,103,102,76.1,96.7,2.65
[O-][S+]1CCN(Cc2ccc(-c3ccc4ncnc(Nc5ccc(OCc6cccc(F)c6)c(Cl)c5)c4c3)o2)CC1,6,6.09,9.6,3.08,5.73,5.28,4.61,2.99,3.54,1.07
COc1cc(/C=N/Nc2ncnc3[nH]ncc23)ccc1O,41.2,11.1,54.2,3.46,12.5,5.52,15.3,3.28,3.65,1.29
CCCN1CCC(c2ccc(Nc3nc(Nc4cc(F)ccc4C(N)=O)c4cc[nH]c4n3)c(OC)c2)CC1,25.1,5.95,11.5,91.8,93.6,97.5,97.3,93.3,97.2,1.62
CCn1c(-c2nonc2N)nc2ccccc21,0.78,5.97,8.93,4.98,6.36,2.87,1.78,3.31,2.08,1.11
CCOc1ccc2c(-c3ccnc(Nc4cccc(C(F)(F)F)c4)n3)cnn2n1,4.94,4.28,6.8,-0.5,1.57,0.36,1.46,0.63,1,0.45
CS(=O)(=O)CCNCc1ccc(-c2ccc3ncnc(Nc4ccc(OCc5ccccc5)c(C(F)(F)F)c4)c3c2)o1,4.69,4.59,5.75,-0.48,-0.18,0.37,2.62,2.84,2.56,0.4
CN1CCC(n2cnc(-c3ccc(F)cc3)c2-c2ccnc(N)n2)CC1,7.42,3.15,7.9,0.43,3.19,2.01,5.41,0.89,1.43,1.04
N#Cc1c(NC(=O)c2ccc(F)cc2)sc2c1CCCC2,3.42,1.68,3.88,0.23,-0.52,3.54,2.79,-2.15,-0.16,0.64
CN(C)CCOc1ccc(-c2nc(-c3ccncc3)c(-c3ccc4c(c3)CC/C4=N\O)[nH]2)cc1,8.51,3.04,8.01,4.59,3.85,5.62,2.19,6.12,3.86,0.77
CCN1CCC(CC(=O)Nc2n[nH]c3nnc(-c4cccc(F)c4F)cc23)CC1,3.55,3.51,1.32,0.88,2.99,1.72,4.05,1.41,0.88,-1.01
CNC(=O)c1cncc(/C=C/c2ccccc2Cl)c1,6.88,1.18,11.3,6.84,5.76,-1.75,-1.65,-0.5,-1.16,1.6
CCn1c(-c2nonc2N)nc2c(C#CC(C)(C)O)nc(OC[C@H](N)c3ccccc3)cc21,4.61,2.17,9.34,6.38,2.6,7.87,1.38,0.82,2.71,2.08
Fc1cccc(COc2ccc(Nc3ncnc4sc(-c5ccco5)cc34)cc2Cl)c1,4.89,4.32,6.64,0.23,0.87,1.94,2.78,2.1,2.84,0.55
COC(=O)Nc1nc2ccc(S(=O)(=O)c3ccc(NC(=O)Nc4cc(C(F)(F)F)ccc4F)cc3)cc2[nH]1,1.28,3.3,7.43,1.19,1.62,0.84,1.88,0.18,1.09,1.08
Fc1ccc(-c2nn3ccccc3c2-c2ccncc2)cc1,1.04,1.96,5.95,0.6,0.31,1.92,4.03,-0.72,0.71,1.1
O=S(=O)(CCNCc1ccc(-c2ccc3ncnc(Nc4ccc(OCc5cccc(F)c5)c(Cl)c4)c3c2)o1)c1ccccc1,4.09,7.05,8.65,4.87,7.55,3.73,6.24,4.04,4.07,0.82
CC1=C(C(=O)Nc2cc(Cl)c3[nH]ncc3c2)C(c2ccc(C(F)(F)F)cc2)CC(=O)N1 (stereo not given),4.45,4.68,6.23,2.66,2.67,5.06,6.02,0.76,1.79,1.11

SMILES,inhibition [1] [%],inhibition [2] [%],inhibition [3] [%],inhibition [4] [%],inhibition [5] [%],inhibition [6] [%],inhibition [7] [%],inhibition [8] [%],inhibition [9] [%],inhibition [10] [%]
COc1cc2c(cc1Nc1nc(Nc3ccsc3C(N)=O)c3cc[nH]c3n1)N(C(=O)CN(C)C)CCC2(C)C,1.15,6.46,12.9,98.1,97.1,98.7,98,98,97.9,1.74
Fc1ccc(-c2nn3ncccc3c2-c2ccnc(Nc3ccc4c(c3)OCCO4)n2)cc1,88,26.3,71.5,8.14,3.49,7.04,18.3,2.61,1.61,1.51
CCN(CC)S(=O)(=O)c1ccc(OC)c(Nc2ncc(-c3ccccc3)o2)c1,45.2,7.41,28.1,7.86,7.98,2.78,2.35,0.57,0.72,0.31
Clc1ccc(-c2nn3ncccc3c2-c2ccnc(Nc3ccccc3)n2)cc1,43.5,7.64,34.1,3.71,5.4,2.64,4.44,0.65,0.7,1.38
CC(C)COC(=O)c1ccc2c(c1)/C(=C/Nc1ccc(S(N)(=O)=O)cc1)C(=O)N2,71.6,4.68,38.5,0.52,1.72,2.06,2.17,-3.52,0.22,0.34
FC(F)(F)c1cccc(-c2nn3ncccc3c2-c2ccnc(Nc3ccc4c(c3)OCCO4)n2)c1,48.1,5.43,31.2,-0.53,1.37,-1.37,3.05,0.31,1.27,0.97
CNC(=O)c1cccc(C#Cc2cncnc2Nc2ccc(OCc3cccc(F)c3)c(Cl)c2)c1,5.06,2.16,2.54,-0.34,-0.55,-2.02,-0.61,0.75,0.96,-0.18
CCn1c(-c2nonc2N)nc2cnc(Oc3cccc(NC(=O)c4ccc(N(C)C)cc4)c3)cc21,1.97,4.12,4.03,-0.26,0.33,2.97,3.14,-0.46,0.53,0.98
CCn1c(-c2nonc2N)nc2c(C#CC(C)(C)O)ncc(OC3CCNCC3)c21,5.91,3.4,7.03,1.97,2.36,1.46,3.32,1.16,2.07,1.99
CC(=O)NCc1cccc(C#Cc2cncnc2Nc2ccc(OCc3cccc(F)c3)c(Cl)c2)c1,3.27,2.8,2.97,0.82,1.07,2.9,0.68,-0.93,-0.28,0.36
COc1cccc(-c2c[nH]c3c(N/N=C/c4ccncc4)ncnc23)c1,58.7,12.8,51.8,0.05,2.22,1.17,3.79,3.25,2.79,1.15
COc1ccc2[nH]c3c4[nH]c5ccc(OC)cc5c4c4c(c3c2c1)C(=O)NC4=O,19,20.1,75.6,5.28,4.22,6.91,10.3,3.27,6.93,1.85
O=C(O[C@H]1CN[C@H](C#Cc2cc3ncnc(Nc4ccc(Cc5ccccc5)cc4)c3s2)C1)N1CCOCC1,5.81,1.46,6.92,-3.02,-1.17,-0.74,-2.74,0.8,1.05,-0.73
COc1ccc(-c2nn3ncccc3c2-c2ccnc(Nc3ccc4c(c3)OCCO4)n2)cc1,36.6,13.4,46,-3.1,7.28,1.21,24.1,0.02,3.24,-1.45
CCCN(CCS(C)(=O)=O)Cc1ccc(-c2ccc3ncnc(Nc4ccc(OCc5cccc(F)c5)c(Cl)c4)c3c2)o1,2.14,4.4,8.65,0.58,1.93,5.38,5.24,0.9,1.54,0.49
Nc1nc(-c2cccc(Cl)c2)c(-c2ccc3ncccc3n2)s1,5.51,3.98,9.71,3.52,2.56,6.92,7.08,1.7,4.52,1.66
N#Cc1c(NC(=O)CN2CCOCC2)sc2c1CCCC2,8.48,2.96,8.43,4.81,5.33,13.2,8.64,3.54,3.5,1.1
Fc1ccc(-c2cc(-c3c[nH]nc3-c3ccccn3)ccn2)cc1,5,5.58,6.04,0.26,1.04,6.47,5.34,2.45,2.16,0.99
COc1cc2ncn(-c3cc(OCc4ccccc4C(F)(F)F)c(C(=O)N(C)C)s3)c2cc1OC,8.11,2.13,10.1,1.61,-0.15,2.79,1.7,-2.24,-0.76,0.81

# Reference: ChEMBL document CHEMBL1961873, “Compounds: GSK PKIS; Assays: Nanosyn kinase panel” (2012)
